Key:
Experiment in all cases: protein-binding microarray (PBM); PBM: ~300 nM protein, 6 mM HEPES pH 7.8, 80 mM KCl, 0.5 mM EDTA, 0.5 mM EGTA, 6% glycerol, 35 ng/ul poly-dIdC, 1% milk, 1 h, room temperature; Ap Aiptasia and Nv Nematostella (sea anemones) / Co Capsaspora / Aq Amphimedon (sponge) / Dm Drosophila / Hu human; RHD is the Rel homology domain; high values mean tight binding
Details in all cases: dsDNA, one strand shown
GST-Ap-NF-kB RHD = biological target: T1, GST-Ap-NF-kB RHD (Exaiptasia pallida (Aiptasia), UniProt A0A913YAJ5 2-422)
T1 sequence: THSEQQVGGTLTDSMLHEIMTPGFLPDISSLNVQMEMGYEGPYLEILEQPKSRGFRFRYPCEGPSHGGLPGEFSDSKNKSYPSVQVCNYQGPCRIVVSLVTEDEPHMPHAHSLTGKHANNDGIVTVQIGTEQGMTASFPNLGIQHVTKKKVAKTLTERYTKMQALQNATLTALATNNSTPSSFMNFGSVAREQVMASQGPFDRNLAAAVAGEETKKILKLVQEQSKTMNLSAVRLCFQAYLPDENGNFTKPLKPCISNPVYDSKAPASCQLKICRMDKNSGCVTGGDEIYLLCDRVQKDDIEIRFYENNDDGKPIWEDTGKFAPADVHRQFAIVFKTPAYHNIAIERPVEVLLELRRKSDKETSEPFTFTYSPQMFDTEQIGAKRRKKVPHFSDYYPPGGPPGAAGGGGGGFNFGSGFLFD

[1] = biological target: T2, GST-Nv-NF-kB (Cys allele) (Nematostella vectensis, UniProt E5G601 2-411)
T2 sequence: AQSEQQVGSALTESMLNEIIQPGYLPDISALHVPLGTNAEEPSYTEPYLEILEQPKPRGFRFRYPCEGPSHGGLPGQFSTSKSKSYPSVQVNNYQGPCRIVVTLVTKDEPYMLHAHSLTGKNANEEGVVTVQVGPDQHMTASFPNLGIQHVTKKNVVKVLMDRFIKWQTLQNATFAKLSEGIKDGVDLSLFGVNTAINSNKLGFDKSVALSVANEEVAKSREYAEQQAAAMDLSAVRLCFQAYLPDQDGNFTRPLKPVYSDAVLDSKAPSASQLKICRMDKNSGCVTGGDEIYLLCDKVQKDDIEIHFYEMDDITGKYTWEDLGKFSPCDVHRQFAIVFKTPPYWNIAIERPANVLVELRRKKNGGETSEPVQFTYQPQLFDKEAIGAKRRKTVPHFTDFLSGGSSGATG

GST-Co-NF-kB = biological target: T3, GST-Co-NF-kB (Capsaspora owczarzaki, UniProt F1ARL5 200-546)
T3 sequence: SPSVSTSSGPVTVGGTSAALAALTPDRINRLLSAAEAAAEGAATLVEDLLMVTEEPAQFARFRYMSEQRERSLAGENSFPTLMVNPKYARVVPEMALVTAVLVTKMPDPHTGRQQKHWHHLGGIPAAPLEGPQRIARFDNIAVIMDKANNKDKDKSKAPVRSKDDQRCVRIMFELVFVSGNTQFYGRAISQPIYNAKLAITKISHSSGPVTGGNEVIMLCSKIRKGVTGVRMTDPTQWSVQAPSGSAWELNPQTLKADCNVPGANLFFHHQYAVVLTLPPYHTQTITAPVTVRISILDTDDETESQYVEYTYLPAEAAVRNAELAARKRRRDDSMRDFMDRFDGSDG

GST-Aq-NF-kB = biological target: T4, GST-Aq-NF-kB (Amphimedon queenslandica, UniProt A9Y5G7 2-389)
T4 sequence: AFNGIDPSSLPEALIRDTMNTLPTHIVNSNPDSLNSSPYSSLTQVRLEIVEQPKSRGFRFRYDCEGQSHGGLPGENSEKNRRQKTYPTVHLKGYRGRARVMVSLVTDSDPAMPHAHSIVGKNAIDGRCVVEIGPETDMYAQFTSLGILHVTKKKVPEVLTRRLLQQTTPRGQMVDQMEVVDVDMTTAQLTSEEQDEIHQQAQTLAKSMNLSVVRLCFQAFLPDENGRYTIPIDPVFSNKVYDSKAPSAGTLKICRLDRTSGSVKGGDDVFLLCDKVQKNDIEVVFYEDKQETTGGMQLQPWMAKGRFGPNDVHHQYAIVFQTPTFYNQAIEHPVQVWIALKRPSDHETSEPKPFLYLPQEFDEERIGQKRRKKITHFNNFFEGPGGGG

GST-Dm-Relish = biological target: T5, GST-Dm-Relish (Drosophila melanogaster, UniProt Q94527 99-473)
T5 sequence: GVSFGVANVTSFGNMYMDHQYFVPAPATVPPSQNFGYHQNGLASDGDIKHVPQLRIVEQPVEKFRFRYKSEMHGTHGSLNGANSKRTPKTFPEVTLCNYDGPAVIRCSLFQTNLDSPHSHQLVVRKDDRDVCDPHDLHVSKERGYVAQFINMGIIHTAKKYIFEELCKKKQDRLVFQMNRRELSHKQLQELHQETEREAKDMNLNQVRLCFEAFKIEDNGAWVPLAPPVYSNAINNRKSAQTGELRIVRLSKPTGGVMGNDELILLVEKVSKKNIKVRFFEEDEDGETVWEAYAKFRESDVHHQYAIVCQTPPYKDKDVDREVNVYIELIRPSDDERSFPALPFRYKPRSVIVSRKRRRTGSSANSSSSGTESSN

| Sequence | binding signal (GST-Ap-NF-kB RHD) [z-score] | binding signal [1] [z-score] | binding signal (GST-Co-NF-kB) [z-score] | binding signal (GST-Aq-NF-kB) [z-score] | binding signal (GST-Dm-Relish) [z-score] |
| --- | --- | --- | --- | --- | --- |
| CCGATTAACATCAGGGAAAGGGATGATGTTAATCGGGTCTTGATTCGCTTGACGCTGCTG | 2.49 | 3.29 | 2.1 | 2.84 |  |
| CCGATTAACATCACGTTCCCCCCTGATGTTAATCGGGTCTTGATTCGCTTGACGCTGCTG | 6.32 | 5.07 | 9.5 | 4.43 | 4.11 |
| CCGATTAACATCAGGGGACACCCTGATGTTAATCGGGTCTTGATTCGCTTGACGCTGCTG | 5.89 | 4.47 | 3.91 | 6.52 | 7.15 |
| CCGATTAACATCAGGGATACCCCTGATGTTAATCGGGTCTTGATTCGCTTGACGCTGCTG | 6.66 | 5.69 | 4 | 6.98 | 7.22 |
| CCGATTAACATCACACCCCCCCCTGATGTTAATCGGGTCTTGATTCGCTTGACGCTGCTG | 4.42 | 3.24 | 5.16 | 4.16 | 4.99 |
| CCGATTAACATCAATTTCCCATATGATGTTAATCGGGTCTTGATTCGCTTGACGCTGCTG | 1.56 | 3.3 | 2.34 | 2.17 | 2.14 |
| CCGATTAACATCAACACCCCCCCTGATGTTAATCGGGTCTTGATTCGCTTGACGCTGCTG | 5.32 | 4.06 | 5.33 | 4.43 | 5.81 |
| CCGATTAACATCACGGGATTTACTGATGTTAATCGGGTCTTGATTCGCTTGACGCTGCTG | 2.52 | 2.6 | 1.01 | 3.52 | 7.12 |
| CCGATTAACATCAACAGGGAAAATGATGTTAATCGGGTCTTGATTCGCTTGACGCTGCTG | 3.23 | 4.25 | 2.91 | 3.33 | 1.32 |
| CCGATTAACATCACCCCTCCCCGTGATGTTAATCGGGTCTTGATTCGCTTGACGCTGCTG | 5.01 | 3.48 | 4.15 | 3.26 | 3.47 |
| CCGATTAACATCAGGGGAGTACATGATGTTAATCGGGTCTTGATTCGCTTGACGCTGCTG | 4.22 | 2.88 | 3.31 | 3.06 | 6.35 |
| CCGATTAACATCACAACCCCCCCTGATGTTAATCGGGTCTTGATTCGCTTGACGCTGCTG | 5.55 | 3.59 | 3.83 | 4.6 | 6.16 |
| CCGATTAACATCACCCGATTCCCTGATGTTAATCGGGTCTTGATTCGCTTGACGCTGCTG | 2.55 | 2.62 | 2.5 | 2.54 | 1.62 |
| CCGATTAACATCAACCCTCCCCCTGATGTTAATCGGGTCTTGATTCGCTTGACGCTGCTG | 3.89 | 3.26 | 4.5 | 3.64 | 2.76 |
| CCGATTAACATCAGGGAAAGTAATGATGTTAATCGGGTCTTGATTCGCTTGACGCTGCTG | 3.01 | 4.93 | 3.38 | 4.25 | 2.08 |
| CCGATTAACATCAGGGGGGACAATGATGTTAATCGGGTCTTGATTCGCTTGACGCTGCTG | 4.56 | 4.19 | 6.09 | 4.16 | 2.95 |
| CCGATTAACATCAGGGATTCACCTGATGTTAATCGGGTCTTGATTCGCTTGACGCTGCTG | 5.22 | 4.92 | 1.03 | 5.57 | 9.89 |
| CCGATTAACATCAAGGGATTCCCTGATGTTAATCGGGTCTTGATTCGCTTGACGCTGCTG | 6.28 | 5.98 | 2.7 | 6.56 | 9.45 |
| CCGATTAACATCAAGGGGGAGGGTGATGTTAATCGGGTCTTGATTCGCTTGACGCTGCTG | 4.24 | 3.46 | 4.4 | 4.42 | 3.15 |
| CCGATTAACATCAGGGGGAGTGATGATGTTAATCGGGTCTTGATTCGCTTGACGCTGCTG | 5.05 | 3.63 | 3.71 | 3.44 | 1.66 |
| CCGATTAACATCACTGGGATTTCTGATGTTAATCGGGTCTTGATTCGCTTGACGCTGCTG | 2.53 | 1.96 | 1.15 | 2.37 | 5.55 |
| CCGATTAACATCAGGAAGTTCCCTGATGTTAATCGGGTCTTGATTCGCTTGACGCTGCTG | 4.78 | 5.36 | 2.57 | 7.74 | 4.82 |
| CCGATTAACATCAAACACCCCCCTGATGTTAATCGGGTCTTGATTCGCTTGACGCTGCTG | 4.89 | 4.54 | 4.93 | 5.86 | 5.5 |
| CCGATTAACATCACGGGGGGTAATGATGTTAATCGGGTCTTGATTCGCTTGACGCTGCTG | 4.02 | 2.73 | 6.28 | 3.77 | 3.64 |
| CCGATTAACATCAGGCAATTCCCTGATGTTAATCGGGTCTTGATTCGCTTGACGCTGCTG | 2.76 | 5.17 | 1.58 | 6.13 | 2.03 |
| CCGATTAACATCAGGGAATCTCATGATGTTAATCGGGTCTTGATTCGCTTGACGCTGCTG | 2.33 | 3.41 | 1.96 | 3.46 | 1.4 |
| CCGATTAACATCACATTGTCCCCTGATGTTAATCGGGTCTTGATTCGCTTGACGCTGCTG | 4.03 | 4.18 | 4.12 | 3.26 | 1.73 |
| CCGATTAACATCAGGGGTTTCCATGATGTTAATCGGGTCTTGATTCGCTTGACGCTGCTG | 5.75 | 5.04 | 1.21 | 5.61 | 8.15 |

Reference: paper PMC5700166
